Values joined by “and” are separate entries in the source; they are usually repeats but may differ in a detail not shown here. Equal entries are not always repeated. The campaign covered roughly 5,500 compounds. About 2,000 (36%) were called active. Roughly 18% stayed inconclusive and do not appear here. Rule as the data show it: active = normalized growth mostly below about 0.91 (no sharp cut-off); inconclusive = no clear call, values can overlap the other calls; inactive = mostly above about 0.92. Some of the results follow.
Experiment: chemical genetic growth profiling, strain panel (AID 1159580);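 also: tested at 20 µM; growth read once vehicle control cultures reached saturation at 30 °C; 1 = growth at the plate median or of vehicle wells; lower values mean less growth of the strain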
Details: S. cerevisiae deletion strains, growth OD

Measured: normalized growth

CNC(C)[C@@H]1CC[C@@H](N)[C@@H](OC2[C@@H](N)C[C@@H](N)[C@H](OC3OC[C@](C)(O)[C@H](NC)[C@H]3O)[C@H]2O)O1 (stereo partly drawn)
inactive: locus YAL013W, strain DEP1, hits give low values 1.02 | locus YAL021C, strain ccr4, hits give low values 1.02 | locus YAL026C, strain drs2, hits give low values 0.997 | locus YAL030W, strain snc1, hits give low values 0.998 | locus YBL061C, strain skt5, hits give low values 0.977 | locus YBR009C, strain hhf1, hits give low values 1.01 | locus YBR021W, strain FUR4, hits give low values 1.02 | locus YBR023C, strain chs3, hits give low values 0.988 | locus YBR171W, strain sec66, hits give low values 0.986 | locus YBR229C, strain ROT2, hits give low values 1.02 | locus YBR231C, strain swc5, hits give low values 0.982 | locus YBR279W, strain paf1, hits give low values 0.991 | locus YCL011C, strain gbp2, hits give low values 1.01 | locus YCL016C, strain dcc1, hits give low values 1 | locus YCL029C, strain bik1, hits give low values 1.01 | locus YCL069W, strain vba3, hits give low values 0.992 | locus YCR088W, strain abp1, hits give low values 0.999 | locus YDL005C, strain med2, hits give low values 0.98 | locus YDL035C, strain GPR1, hits give low values 1.01 | locus YDL040C, strain nat1, hits give low values 0.994 | locus YDL074C, strain BRE1, hits give low values 1.03 | locus YDL101C, strain DUN1, hits give low values 1.01 | locus YDL134C, strain PPH21, hits give low values 1 | locus YDL185W, strain tfp1, hits give low values 1.02 | locus YDL192W, strain arf1, hits give low values 1.04 | locus YDR001C, strain nth1, hits give low values 0.988 | locus YDR069C, strain doa4, hits give low values 0.988 | locus YDR101C, strain arx1, hits give low values 0.992 | locus YDR137W, strain rgp1, hits give low values 1.01 | locus YDR150W, strain NUM1, hits give low values 1.01 | locus YDR159W, strain sac3, hits give low values 0.995 | locus YDR162C, strain NBP2, hits give low values 1.01 | locus YDR195W, strain ref2 0.947 | locus YDR297W, strain sur2, hits give low values 0.983 | locus YDR318W, strain mcm21, hits give low values 1.02 | locus YDR334W, strain swr1, hits give low values 0.98 | locus YDR335W, strain msn5, hits give low values 0.98 | locus YDR388W, hits give low values 1.01 | locus YDR392W, strain spt3, hits give low values 1.03 | locus YDR502C, strain sam2, hits give low values 1.05 | locus YEL003W, strain gim4, hits give low values 0.975 | locus YEL037C, strain rad23, hits give low values 0.995 | locus YEL061C, strain CIN8 (second series), hits give low values 0.982 | locus YEL061C, strain CIN8, hits give low values 1.02 | locus YER015W, strain faa2, hits give low values 0.993 | locus YER016W, strain bim1, hits give low values 0.979 | locus YER110C, hits give low values 1.02 | locus YER111C, strain swi4, hits give low values 0.976 | locus YER155C, strain BEM2 (second series), hits give low values 0.997 | locus YER155C, strain BEM2, hits give low values 1.01 | locus YER167W, strain BCK2, hits give low values 1.01 | locus YFR010W, strain ubp6, hits give low values 0.98 | locus YGL078C, strain dbp3, hits give low values 1.02 | locus YGL086W, strain mad1, hits give low values 1.01 | locus YGL167C, strain pmr1, hits give low values 0.982 | locus YGL173C, strain kem1, hits give low values 0.974 | locus YGL227W, strain vid30, hits give low values 0.987 | locus YGL240W, strain doc1, hits give low values 0.99 | locus YGL248W, strain PDE1, hits give low values 1.01 | locus YGL253W, strain hxk2, hits give low values 0.987 | locus YGR135W, strain pre9, hits give low values 1.05 | locus YGR229C, strain SMI1, hits give low values 1.01 | locus YGR252W, strain gcn5, hits give low values 1.04 | locus YHR013C, strain ard1, hits give low values 1.02 | locus YHR027C, strain rpn1, hits give low values 1 | locus YHR030C, strain SLT2, hits give low values 1.02 and 0.984 | locus YHR079C, strain IRE1 (second series), hits give low values 1.02 | locus YHR079C, strain IRE1, hits give low values 1.01 | locus YHR094C, strain hxt1, hits give low values 1.01 | locus YHR129C, strain ARP1, hits give low values 1 | locus YHR142W, strain chs7, hits give low values 0.971 | locus YHR200W, strain rpn10, hits give low values 1.03 | locus YIL066C, strain RNR3, hits give low values 1.01 | locus YIL073C, strain SPO22, hits give low values 1.04 | locus YIL125W, strain kgd1, hits give low values 1.02 | locus YIR030C, strain dcg1, hits give low values 1.03 | locus YJL092W, strain hpr5, hits give low values 0.993 | locus YJL095W, strain BCK1 (second series), hits give low values 0.993 | locus YJL095W, strain BCK1, hits give low values 1.02 and 1 | locus YJL115W, strain asf1, hits give low values 0.982 | locus YJL129C, strain trk1, hits give low values 0.964 | locus YJL134W, strain LCB3, hits give low values 1.02 | locus YJL154C, strain vps35, hits give low values 0.999 | locus YJL164C, strain tpk1, hits give low values 1.01 | locus YJL166W, strain qcr8, hits give low values 0.984 | locus YJL168C, strain set2, hits give low values 1.02 | locus YJL187C, strain SWE1 (second series), hits give low values 1.01 | locus YJL187C, strain SWE1, hits give low values 0.992 | locus YJR043C, strain POL32, hits give low values 0.996 | locus YJR066W, strain TOR1, hits give low values 0.999 | locus YJR075W, strain HOC1, hits give low values 1.03 | locus YKL009W, strain mrt4, hits give low values 1.01 | locus YKL068W, hits give low values 1.01 | locus YKL085W, strain MDH1 (second series), hits give low values 1.02 | locus YKL085W, strain MDH1, hits give low values 1.02 | locus YKL160W, strain elf1, hits give low values 0.977 | locus YKL190W, strain CNB1, hits give low values 1.02 | locus YKR001C, strain vps1, hits give low values 1.02 | locus YKR026C, strain gcn3, hits give low values 1 | locus YKR091W, strain srl3, hits give low values 0.986 | locus YLL001W, strain dnm1, hits give low values 0.972 | locus YLL026W, hits give low values 0.996 | locus YLL041C, strain sdh2, hits give low values 0.995 | locus YLR027C, strain aat2, hits give low values 0.991 | locus YLR039C, strain RIC1, hits give low values 1.08 | locus YLR058C, strain SHM2, hits give low values 1.03 | locus YLR102C, strain apc9, hits give low values 1.03 | locus YLR113W, strain HOG1, hits give low values 0.987 | locus YLR221C, strain rsa3, hits give low values 0.99 | locus YLR258W, strain gsy2, hits give low values 1 | locus YLR262C, strain YPT6 (second series), hits give low values 0.977 | locus YLR262C, strain YPT6, hits give low values 1.05 | locus YLR268W, strain sec22, hits give low values 1.01 | locus YLR320W, strain mms22, hits give low values 1 | locus YLR330W, strain CHS5, hits give low values 1.01 | locus YLR342W, strain FKS1 (second series), hits give low values 0.996 | locus YLR342W, strain FKS1, hits give low values 0.977 | locus YLR357W, strain rsc2, hits give low values 0.991 | locus YLR370C, strain arc18, hits give low values 0.984 | locus YLR371W, strain rom2, hits give low values 1.01 | locus YLR384C, strain iki3, hits give low values 0.992 | locus YLR418C, strain cdc73, hits give low values 1.02 | locus YML016C, strain PPZ1, hits give low values 1.01 | locus YML032C, strain rad52, hits give low values 1.02 | locus YML120C, strain ndi1, hits give low values 0.996 | locus YML124C, strain tub3, hits give low values 1.01 | locus YMR058W, strain fet3, hits give low values 0.994 | locus YMR078C, strain ctf18, hits give low values 1.02 | locus YMR125W, strain sto1, hits give low values 0.979 | locus YMR129W, hits give low values 1 | locus YMR205C, strain PFK2, hits give low values 0.987 | locus YMR223W, strain ubp8, hits give low values 1.04 | locus YMR231W, strain pep5, hits give low values 0.988 | locus YMR263W, strain SAP30, hits give low values 1.01 | locus YMR307W, strain GAS1, hits give low values 1 | locus YNL067W, strain RPL9B, hits give low values 1.02 | locus YNL071W, strain lat1, hits give low values 0.996 | locus YNL153C, strain GIM3, hits give low values 1.01 | locus YNL183C, strain NPR1, hits give low values 0.97 | locus YNL209W, strain ssb2, hits give low values 1 | locus YNL233W, strain BNI4, hits give low values 1.01 | locus YNL248C, strain rpa49, hits give low values 1.02 | locus YNL250W, strain rad50, hits give low values 1.05 | locus YNL271C, strain bni1, hits give low values 1.03 | locus YNL298W, strain CLA4, hits give low values 1.02 | locus YNL307C, strain MCK1, hits give low values 1.03 | locus YNL322C, strain KRE1 (second series), hits give low values 0.988 | locus YNL322C, strain KRE1, hits give low values 1.02 | locus YNR049C, strain mso1, hits give low values 0.986 | locus YNR052C, strain pop2, hits give low values 1.02 | locus YOL006C, strain TOP1, hits give low values 1.06 | locus YOL012C, strain htz1 0.693 | locus YOL147C, strain pex11, hits give low values 1.02 | locus YOR001W, strain rrp6, hits give low values 0.985 | locus YOR061W, strain CKA2, hits give low values 1.01 | locus YOR069W, strain VPS5, hits give low values 1.01 | locus YOR070C, strain gyp1, hits give low values 0.987 | locus YOR080W, strain dia2, hits give low values 0.982 | locus YOR083W, strain WHI5, hits give low values 0.977 | locus YOR106W, strain vam3, hits give low values 0.983 | locus YOR136W, strain idh2, hits give low values 1.02 | locus YOR144C, strain elg1, hits give low values 1.01 | locus YOR184W, strain ser1, hits give low values 1.03 | locus YOR231W, strain MKK1, hits give low values 0.976 | locus YOR265W, strain rbl2, hits give low values 0.987 | locus YOR270C, strain vph1, hits give low values 0.996 | locus YOR290C, strain snf2, hits give low values 1.01 | locus YOR316C, strain cot1, hits give low values 1.02 | locus YPL051W, strain arl3, hits give low values 0.982 | locus YPL078C, strain atp4, hits give low values 0.973 | locus YPL106C, strain sse1, hits give low values 1 | locus YPL240C, strain hsp82, hits give low values 0.99 | locus YPL256C, strain CLN2, hits give low values 0.988 | locus YPR119W, strain clb2, hits give low values 1.03 | locus YPR141C, strain kar3, hits give low values 1.02 | locus YPR163C, strain tif3, hits give low values 1.02 | locus YPR167C, strain met16, hits give low values 1.02 | strain wtn01, hits give low values 1.01

Reference: PubChem BioAssay AID1159580 (chemical genetic matrix, 2015)
